PAX8 inh HTS – PAX8 transcriptional activity inhibition; RMG-I TPO-luciferase reporter, SteadyGlo, 24 h; inhibition, % at 12.6 µM; 360,000 compounds, 1.2% hits;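 active = mean replicate inhibition at least 60% with every replicate also reaching 60%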;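 note: luciferase light reporting Pax8 driven TPO promoter activity; plate controls were median of neutral control wells for no effect and mitoxantrone controls for full effect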
Shn3 3UTR inh – reduces Shn3 3'UTR luciferase signal in osteoblasts; AID 588674; inhibition, % at 12.5 µM; Clone20 osteoblast Shn3 3'UTR firefly luciferase, 24 h; 360,000 compounds, 0.52% hits;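 active = mean inhibition of at least 75% with every replicate also reaching 75%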;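 note: 0% = median of neutral control wells and 100% = pilot-screen positive control compound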
LGR2 antag – inhibitors of bursicon-induced Drosophila LGR2 receptor cAMP signaling | 380,000 compounds, 0.35% hits | inhibition, % at 9.99 µM | HEK293 LGR2, CRE-luciferase, bursicon-stimulated, 4 h | AID 720647;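 active = drop in luminescence signal, shown as inhibition above about 50% in the replicate tests, limit read from the data, passing the limit was not always enough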;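 note: agonist challenge used bursicon conditioned medium at about half maximal strength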
MITF TRPM1 inh – reduces MITF-dependent TRPM1 promoter luciferase signal | 330,000 compounds, 0.83% hits | SK-MEL-5 TRPM1 promoter luciferase, 24 h | inhibition, % at 12.5 µM;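 active = mean inhibition across replicates of 60% or more, whatever share of single replicates reaches that level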
EWS-Fli block – EWS/Fli transcriptional activity inhibition; A673 NR0B1-luciferase reporter, viability-normalised; inhibition, % at 12.6 µM; 350,000 compounds, 0.67% hits; AID 651661;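 active = mean inhibition of at least 50% after viability correction, with every replicate also passing that limit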;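 note: firefly luciferase signal divided by Alamar Blue viability fluorescence both relative to DMSO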
LMP1 NFkB inh – reduces LMP1-driven NF-kappaB luciferase signal; LMP1-induced NF-kappaB luciferase reporter cells, luminescence; inhibition, % at 12.5 µM; 350,000 compounds, 0.69% hits; AID 504558; in the data active = inhibition above about 41%;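 note: 0% = neutral control wells and 100% = reference inhibitor control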
* marks the source's active call; other numbers are inactive results; . = no result shown. In the library only some 2.2% were active in any assay of this set; here they are far more common.

SMILES	PAX8 inh HTS	Shn3 3UTR inh	LGR2 antag	MITF TRPM1 inh	EWS-Fli block	LMP1 NFkB inh
COc1ccc2c3c([nH]c2c1)[C@H](CO)N(C(=O)c1ccccc1)CC31CCN(C(=O)c2cccc(F)c2)CC1	22	.	-7	.	15	.
CCCNC(=O)N1C[C@H](C)[C@H](OC)CN(C)C(=O)c2ccc(NC(=O)CCC)cc2OC[C@H]1C	-2	.	1	.	8	.
Cc1ccc(S(=O)(=O)Nc2ccc3c(c2)CC(=O)N([C@@H](C)CO)C[C@@H](C)[C@@H](CN(C)CC2CCCCC2)O3)cc1	.	.	15	.	7	.
CN(C)CCNC(=O)c1sc2cccc(F)c2c1Cl	-15	-10	21	14	-19	-1
COc1ccc(S(=O)(=O)Nc2ccccc2-c2nnn(CC(=O)Nc3ccccc3OC)n2)cc1	27	39	0	-11	.	4
CCc1nc2c(oc3ccccc32)c(=O)[nH]1	.	-18	.	-21	.	-7
COc1cccc(Oc2nnnn2-c2ccccc2)c1	.	-57	-41	-44	.	-10
C[C@@H]1CN([C@H](C)CO)C(=O)c2cc(NC(=O)Nc3ccccc3)ccc2O[C@@H](C)CCCCO[C@@H]1CN(C)CC1CCCCC1	97*	.	10	.	-4	.
Cc1cccc(N/C=C/C(=O)c2cccs2)c1C	.	-22	70*	-6	.	-7
O=C(Nc1ccc(Cl)c(Cl)c1)Nc1nnc(CC2=CCCCC2)s1	-3	47	12	30	20	71*
CCOC(=O)c1ccc(NC(=O)COc2ccccc2CNCCc2ccccc2)cc1	8	0	71*	-2	19	-55
CCn1c(C)cs/c1=N\S(=O)(=O)c1ccccc1	-9	-7	10	1	5	-1
O=C(C1CCCC1)N1CCCCN2[C@H](CO)[C@@H](c3ccc(-c4cccc(F)c4)cc3)[C@@H]2C1	10	.	.	.	30	.
N=c1n(CCN2CCCC2)c2ccccc2n1CC(O)c1ccc(Cl)c(Cl)c1 (configuration not stated)	35	15	47	99*	25	34
Cc1ccc(C)c(S(=O)(=O)N(C(=O)c2ccncc2)c2ccc(OC(=O)c3ccncc3)cc2)c1	6	3	96*	-2	5	20
O=C(C[C@H]1CC[C@H]2[C@@H](COC[C@H](O)CN2Cc2ccc(Cl)cc2)O1)NCc1cccc(F)c1	.	.	-5	.	.	.
COc1ccc(N=C2S/C(=C\c3ccc(OCC(=O)O)cc3)C(=O)N2CCc2c[nH]c3ccccc23)cc1	-2	-11	8	-10	20	-7
C[C@H]1CN([C@@H](C)CO)S(=O)(=O)c2ccc(C#CC3CCCC3)cc2O[C@H]1CN(C)Cc1cccnc1	14	.	13	.	-11	.
CC(C)CC#Cc1cnc2c(c1)C(=O)N([C@@H](C)CO)C[C@@H](C)[C@@H](CN(C)S(=O)(=O)c1cn(C)cn1)O2	-9	.	-16	.	-7	.
O=C(CCCC(=O)c1ccc(O)cc1)c1ccc(O)cc1	-242	-81	0	-95	-56	-1
N#C[C@@H]1[C@H](c2ccc(-c3ccccc3F)cc2)[C@@H](CO)N1C(=O)Cc1ccccc1	103*	.	13	.	19	.
COc1ccc(-c2cnc3c(c2)C(=O)N([C@H](C)CO)C[C@H](C)[C@H](CN(C)C(=O)C2CC2)O3)cc1	.	.	-12	.	-1	.
Cc1ccc(S(=O)(=O)N(C)C[C@@H]2OCCCC[C@H](C)Oc3ccc(NC(=O)Nc4ccc(C(F)(F)F)cc4)cc3C(=O)N([C@H](C)CO)C[C@H]2C)cc1	61*	.	-7	.	10	.
CCOC(=O)c1ccc(NC(=O)COc2ccc(CNCCO)cc2OCC)cc1	18	2	-10	-5	3	-7
O=C(Nc1ccccc1C(=O)O)c1ccccc1	.	-31	.	-9	.	-20
SMILES	PAX8 inh HTS	Shn3 3UTR inh	LGR2 antag	MITF TRPM1 inh	EWS-Fli block	LMP1 NFkB inh
COc1ccc(NC(=O)Cn2nnc(-c3ccccc3NS(=O)(=O)c3ccccc3)n2)cc1	.	87*	.	17	.	-5
C[C@@H]1CCCCO[C@H](CN(C)Cc2ccc3c(c2)OCO3)[C@H](C)CN([C@H](C)CO)C(=O)c2cc(NS(C)(=O)=O)ccc2O1	-18	.	-5	.	8	.
CC(C)C[C@H](NC(=O)c1nc[nH]c1C(=O)N[C@@H](CCCCNC(=O)OC(C)(C)C)C(=O)OC(C)(C)C)C(=O)OC(C)(C)C	102*	2	.	17	37	-1
O=C(O)c1ccccc1N=Cc1c(O)n(-c2nccs2)c(=O)c2ccccc12	5	1	15	20	2	16
O=C1c2ccccc2C(=O)N1CC(O)CNc1ccc(Br)cc1 (configuration not stated)	82*	-22	-5	-7	-2	-7
C[C@@H]1CN([C@@H](C)CO)C(=O)c2cc(C3=CCCC3)cnc2O[C@@H]1CN(C)C(=O)C1CC1	.	.	-8	.	-12	.
COc1ccccc1-c1cnc2c(c1)C(=O)N([C@H](C)CO)C[C@@H](C)[C@@H](CN(C)Cc1ccc(F)cc1)O2	16	.	3	.	6	.

Screening results from PubChem.
